# HTT promoter inh – Primary qHTS for Identification of Small Molecule Inhibitors of Huntingtin Promoter Activity; AID 1508623, 2021; hit rate 0.93% among 48,000; Potency, µM (titrated, usually from 57.5 µM), most hits filed as inhibitors; HEK293 HTT promoter firefly luciferase reporter, 24 h; note: nearly all actives have a fitted effect of over 50% in size
#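 HEK293 luciferase promoter-reporter cells (2,500/well) plated 24 h, then compounds added at up to 57.5 uM final for 24 h at 37 °C. Firefly luminescence by Dual-Glo, normalized to vehicle (0%) and zero RLU (-100%).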
# SKOV3 invasion – Primary qHTS assay for Inhibitors of ovarian cancer metastasis using an organotypic tumor microenvironment (TME) model. Potency, µM (doses to about 45.8 µM), usual class: inhibitors. SKOV3ip1-GFP adhesion/invasion on 3D omental model, fluorescence. AID 1963576, 2024. hit rate 0.1% among 46,000; note: nearly all actives have a fitted effect of over 65% in size
#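 Adhesion/invasion was scored as fixed GFP-labeled SKOV3ip1 cell counts (488/509 nm), normalized to DMSO and tomatine controls. Cancer cells in serum-free medium, with four compound doses (0.36-46 umol/L), sat 2 hr at RT then 16 hr at 37 C on a 48 hr fibroblast/mesothelial/ECM culture.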
# NTMT1 inhibitor – Primary qHTS for Inhibitors of N-terminal methyltransferase 1 (NTMT1): MTaseGlo Assay; N-terminal Xaa-Pro-Lys N-methyltransferase 1 (Homo sapiens), Q9BV86; NTMT1 MTase-Glo SAH luminescence, purified enzyme; Potency, µM (series often up to 114 µM), usual class: inhibitors; hit rate 2.5% among 59,000; note: nearly all actives have a fitted effect of over 65% in size
# Target sequence (Q9BV86 whole entry, looked up): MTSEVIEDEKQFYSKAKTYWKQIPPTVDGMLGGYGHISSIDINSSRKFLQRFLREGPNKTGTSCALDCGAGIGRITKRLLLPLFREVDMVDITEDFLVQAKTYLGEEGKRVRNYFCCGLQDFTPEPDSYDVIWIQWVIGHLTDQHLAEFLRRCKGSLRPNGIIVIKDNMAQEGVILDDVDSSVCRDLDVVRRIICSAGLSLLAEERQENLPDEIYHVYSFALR
# PTAP-TSG101 blk – qHTS Validation Assay for Inhibitors of HIV-1 Budding by Blocking the Interaction of PTAP/TSG101: Sytravon Library Screen. Fluorescence polarization, FITC-PTAP peptide/Tsg101, 20 min. Tumor susceptibility gene 101 protein (Homo sapiens), Q99816. Potency, µM (top dose mostly 115 µM), hits mostly inhibitors. 44,000 tested, under 10 active
#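 FITC-labeled PTAP peptide (50 nM final) binding to Tsg101 binding domain (10 uM final) read by fluorescence polarization after 20 min at r.t. in HEPES pH 7.5 buffer. Actives by CRC class, <25 µM.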
# HTT-AS promoter – Primary qHTS for Identification of Small Molecule Activators of Huntingtin-Antisense Promoter Activity. Potency, µM (top dose mostly 57.5 µM), usual class: activators. hit rate 0.24% among 48,000. HEK293 HTT-AS promoter firefly luciferase reporter, 24 h; response scale: percent change from vehicle, -100% = no light. AID 1508624, 2021; note: nearly all actives have a fitted effect of over 55% in size
#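 Firefly luciferase readout (Dual-Glo, 10 min RT) after 24 h, 37 °C compound exposure (final up to 57.5 uM) of HEK293 reporter cells cultured 24 h beforehand; PTC124 at 50 uM final as control inhibitor; activity scaled vehicle 0%, zero RLU -100%.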
# GALK inh – qHTS Assay for Inhibitors of Human Galactokinase (GALK): NCGC Sytravon Library Screen; P51570; recombinant GALK, Kinase-Glo ATP luminescence, 1 h; Potency, µM (doses to about 57.5 µM), usual class: inhibitors; 44,000 tested, under 10 active
# Target sequence (P51570 whole entry, looked up): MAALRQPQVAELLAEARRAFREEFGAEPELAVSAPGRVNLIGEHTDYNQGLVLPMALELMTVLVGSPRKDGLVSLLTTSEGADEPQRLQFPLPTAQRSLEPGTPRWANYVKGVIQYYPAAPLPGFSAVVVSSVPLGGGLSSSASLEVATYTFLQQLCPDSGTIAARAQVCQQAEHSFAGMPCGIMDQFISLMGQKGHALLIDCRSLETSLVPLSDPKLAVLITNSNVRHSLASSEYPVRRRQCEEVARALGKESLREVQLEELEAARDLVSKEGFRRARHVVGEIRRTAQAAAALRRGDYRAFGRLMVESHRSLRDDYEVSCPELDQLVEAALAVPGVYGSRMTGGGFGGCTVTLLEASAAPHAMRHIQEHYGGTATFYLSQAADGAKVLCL
#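 Luminescent ATP-depletion readout (Kinase-Glo Plus, 10 min) after 1 h RT reaction of 5 nM GALK, 35 uM ATP, 100 uM galactose, pH 8.0 HEPES buffer. Decreased kinase activity scored as inhibition.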
# Hits are given with their value; n = inactive; u = inconclusive; x = no result shown; ! = not active in a repeat; [ ] = dose if it differs, or a comment. Only some compounds are listed: those with a hit (about 2.5% of all), similar ones and a draw of the others. Calls come from the whole dose curve; as a rule, active = well fitted curve in the direction sought with a large enough effect; inconclusive = small, poorly fitted or top-dose-only effect, or another doubt; inactive = no such curve, though single readings can be large; an effect the other way counts as inactive or inconclusive.
SMILES,HTT promoter inh,SKOV3 invasion,NTMT1 inhibitor,PTAP-TSG101 blk,HTT-AS promoter,GALK inh
Cc1cc2ncc(-c3ccccc3)nc2cc1C,x,x,45µM,x,x,x
Cc1c(C(=O)N2CCOc3ccc(-c4ccc(N)nc4)cc3C2)ccc(S(C)(=O)=O)c1F,x,x,50.1µM!,x,x,x
Cc1nc(Nc2ncc(C(=O)Nc3c(C)cccc3Cl)s2)cc(N2CCN(CCO)CC2)n1,u,u,22µM!,x,n,x
Cc1oc(-c2ccccc2F)nc1CS(=O)(=O)CC(=O)N1CCN(c2ccc(Cl)cc2)CC1,28.2µM,n,u,n,n,n
Cc1csc(CNc2ncnc3ccc(-c4ccc5c(c4)OCO5)cc23)n1,x,x,n,x,x,x
O=C(Nc1cccc(C(F)(F)F)c1)c1ccc(F)c(S(=O)(=O)N2CCc3ccccc3C2)c1,28µM,n,n,n,n,n
Cc1noc(C)c1-c1ccc2ncnc(NCC3CCN(C)CC3)c2c1,x,x,n,x,x,x
CC(C)c1ccc(NC(=O)c2ccc(F)c(S(=O)(=O)N3CCN(c4ccccc4F)CC3)c2)cc1,u,n,n,n,n,n
c1csc(-c2nc3ccccn3c2Nc2ccc3c(c2)OCCO3)c1,n,n,u,n,n,n
C=C(CCC1C(C)(O)CCC2C(C)(C)C(O)CCC12C)C(O)CO (configuration not stated),x,x,n,x,x,x
CN1CCN(C(=O)[C@H]2[C@@H](C(=O)O)[C@H]3CC[C@@H]2O3)CC1,x,x,n,x,x,x
Cc1nc(NC(=O)N2CCC[C@@H]2C(N)=O)sc1-c1ccnc(C(C)(C)C(F)(F)F)c1,n,n,30µM,x,n,x
COc1ccccc1CNC(=O)c1ccc(-c2nc(CN3CCc4ccccc43)c(C)o2)cc1,18µM,n,n,n,n,n
O=C1NC(=O)/C(=C/c2ccc(-c3ccc(F)cc3O)o2)S1,x,x,35µM,x,x,x
COc1ccccc1CNS(=O)(=O)c1cc(C(=O)Nc2cccc(C(F)(F)F)c2)ccc1F,28µM,u,n,n,n,n
CC(C)n1nc(-c2cc3cc(O)ccc3[nH]2)c2c(N)ncnc21,u,x,79µM!,x,n,x
COCCOc1cnc2ccn([C@H](C)c3nnc4c(F)cc(-c5cnn(C)c5)cn34)c(=O)c2c1,x,x,n,x,x,x
CC(=O)c1ccc(N2CCN(C(=O)c3cc4ccc5cccnc5c4[nH]3)CC2)cc1,n,n,n,n,n,n
O=C(O)c1ccccc1-c1ccc(/C=c2\sc3nc4cc(Br)cnc4n3c2=O)o1,x,x,35µM,x,x,x
Cc1ccc(NC(=O)c2cccc(N3CCCS3(=O)=O)c2)cc1C,n,n,n,n,2.2µM,n
CC(C)(C)C1CCc2nc(NC(=O)c3ccc([N+](=O)[O-])cc3)sc2C1 (configuration not stated),u,n,n,n,n,n
COc1cc(Cl)c(C)cc1NC(=O)CSc1ncc(S(=O)(=O)c2ccc(C(C)(C)C)cc2)c(=O)[nH]1,n,n,17.8µM,n,n,n
CN(C)CCC(CSc1ccccc1)Nc1ccc(S(=O)(=O)NC(=O)c2ccc(N3CCN(Cc4ccccc4-c4ccc(Cl)cc4)CC3)cc2)cc1[N+](=O)[O-] (configuration not stated),x,x,n,x,x,x
CCOc1ccc(CCNC(=O)c2ccc(C3(C(F)(F)F)N=N3)cc2)cc1OCC,x,x,n,x,x,x
CN1CCCN(C(=O)c2cccc(-c3ccc(/C=C4\C(=O)Nc5ccc(Cl)cc54)o3)c2)CC1,x,x,7.9µM,x,x,x
SMILES,HTT promoter inh,SKOV3 invasion,NTMT1 inhibitor,PTAP-TSG101 blk,HTT-AS promoter,GALK inh
CN(C)C(=S)SC(=S)N(C)C,u,x,25µM,x,n,x
NS(=O)(=O)c1ccc(Cc2c(-c3cccc(-c4ccccc4)c3)nn(-c3nc(C(=O)O)cs3)c2C2CC2)cc1,x,x,25µM,x,x,x
COc1ccc(C(=O)Nc2noc3ccccc23)cc1,n,n,11.2µM,n,u,n
O=C(NCCc1nc2ccccc2n1CCOc1ccccc1F)C1CCCCC1,x,x,n,x,x,x
Nc1c(C(=O)c2ccccc2)sc(Nc2ccc(Cl)c(Cl)c2)c1C(=O)Nc1ccccc1,28µM,n,n,n,n,n
CCCCC(C)(C)[C@H](O)C=C[C@H]1[C@H](O)CC(=O)[C@H]1CC=CCCCC(=O)O,n,n,50µM,x,n,x
COc1ccc(N2CCN(C(=O)Cc3coc4ccc(C)cc34)CC2)cc1,n,n,n,n,n,n
O=C(Nc1ccc(Oc2ccccc2)cc1)c1ccc(F)c(S(=O)(=O)N2CCN(c3cccc(Cl)c3)CC2)c1,u,n,n,n,n,n
CCCCCCCCCCCC1=C(O)C(=O)C=C(O)C1=O,n,n,45µM!,x,n,x
N#C/C(=C\c1ccc(-c2ccccc2C(=O)O)o1)c1nc2ccccc2[nH]1,n,n,n,n,n,n
O=C(COc1ccccc1F)NC1CC(=O)N(c2ccc3c(c2)OCCO3)C1 (configuration not stated),n,n,89.1µM,n,n,n
CC(=O)Nc1ccc(-c2c(NC(C)=O)sc3c2CCNC3)cn1,x,x,n,x,x,x
C[C@H](N)C(=O)Nc1cccc(-c2nn3c(=O)cc(N4CCNCC4)nc3s2)c1,x,x,n,x,x,x
COc1cccc(NC(=O)c2ccc3c(=O)n4nc(Nc5ccccc5OC)sc4nc3c2)c1,n,n,79µM,n,n,n
CSc1cccc(NC(=O)C2CCN(S(=O)(=O)c3ccc4[nH]c5c(c4c3)CCCCC5)CC2)c1,u,n,n,n,n,n
C[C@@H]1O[C@@H](O[C@H]2[C@H](O)[C@@H](O)[C@H](OC[C@H]3O[C@@H](OC(=O)[C@]45CCC(C)(C)C[C@H]4C4=CCC6[C@@]7(C)C[C@@H](O)[C@H](O)[C@@](C)(CO)C7[C@H](O)C[C@@]6(C)[C@]4(C)CC5)[C@H](O)[C@@H](O)[C@@H]3O)O[C@@H]2CO)[C@H](O)[C@H](O)[C@H]1O (some centres not stated),x,x,n[12.6 µM],x,x,x
CN1CCCN=C1/C=C/c1cccs1,n,x,50.1µM!,x,n,x
Cc1ccc(NCc2cccn2-c2nnc(N3CCC(C(=O)NC(C)C)CC3)s2)cc1,u,n,89.1µM,n,n,n
CCOc1ccc(-c2cn3c(n2)sc2cc(C(=O)NCCCN(CC)CC)ccc23)cc1,u,u,39.8µM,n,n,n
CCN(CC)CCNC(=O)c1ccc2c(c1)sc1nc(-c3ccc(F)cc3)cn12,n,u,u,n,u,n
c1ccc(Cn2c(-c3ccc(OCC(C4CCNCC4)n4c(-c5ccccc5)nc5ccccc54)cc3)nc3ccccc32)cc1 (configuration not stated),x,x,28.2µM,x,x,x
CC1(C)OC2=C(C(=O)c3ccccc3C2=O)[C@H](NCc2ccccc2)[C@H]1O,u,u,n,x,n,x
Cc1cccc(N2CCN(c3ccc(C(=O)O)cc3NC(=O)c3cccc(Cl)c3)CC2C)c1 (configuration not stated),n,n,79.4µM,n,n,n
Cc1cccc(N2CCN(C(=O)C3CCN(C(=O)c4cc5sccc5n4C)CC3)CC2C)c1 (configuration not stated),22µM,n,n,n,n,n
